TRHR ag = qHTS for Small Molecule Agonists and Allosteric Enhancers of Human TRH Receptor: Primary Screen for Agonists | activation, % at 2 µM | 360,000 tested, 0.18% active | TRHR cells, calcium flux fluo-8, FDSS agonist mode | Thyrotropin-releasing hormone receptor (Homo sapiens), P34981
Target sequence (P34981 whole entry, looked up): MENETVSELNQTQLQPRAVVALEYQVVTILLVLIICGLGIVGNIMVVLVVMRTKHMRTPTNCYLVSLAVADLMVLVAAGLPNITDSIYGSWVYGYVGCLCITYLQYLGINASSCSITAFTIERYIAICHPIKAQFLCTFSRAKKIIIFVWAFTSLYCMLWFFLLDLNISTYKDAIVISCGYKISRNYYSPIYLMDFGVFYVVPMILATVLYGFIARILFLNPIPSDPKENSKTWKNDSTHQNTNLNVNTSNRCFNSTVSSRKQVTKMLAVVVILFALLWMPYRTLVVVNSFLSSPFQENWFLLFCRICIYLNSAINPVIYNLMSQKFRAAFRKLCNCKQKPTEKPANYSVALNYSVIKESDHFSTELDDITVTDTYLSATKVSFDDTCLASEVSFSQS
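Read-out: compound-evoked intracellular calcium rise in TRHR cells, fluo-8 dye, kinetic FDSS fluorescence at 1 s/cycle following a 10-cycle baseline. Cells cultured overnight before dye loading (30 min–1.5 h, RT).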
D1 agonist = Allosteric Agonists of the Human D1 Dopamine Receptor: qHTS. D(1A) dopamine receptor (Homo sapiens), P21728. HEK293 T-REx D1 cells, calcium flux, agonist mode. activation, % at 2 µM. 360,000 tested, 1% active. AID 504660, 2011
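Tetracycline-induced HEK293 TREx D1 cells, force-coupled to calcium signalling, were dye-loaded with a no-wash calcium kit. Compound was pin-added after a 10 s baseline. Fluorescence was read kinetically at 1 cycle/s for 180 s, with calcium rises flagged as agonism.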
TRHR PAM = qHTS for Small Molecule Agonists and Allosteric Enhancers of Human TRH Receptor: Primary Screen for Enhancers | Thyrotropin-releasing hormone receptor (Homo sapiens), P34981 | TRHR cells, fluo-8 calcium fluorescence, EC20 TRH enhancement | enhancement, % at 2 µM | 360,000 tested, 0.66% active; in the data active = enhancement above about 30%
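TRHR-expressing cells loaded with fluo-8 calcium dye were read kinetically (ex 480/em 530) during compound addition, then stimulated with an EC20 of TRH (10 nM final). Enhancement of the Gq-mediated intracellular calcium response was scored.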
D1 antagonist = Antagonist of Human D 1 Dopamine Receptor: qHTS | D(1A) dopamine receptor (Homo sapiens), P21728 | 360,000 tested, 3.2% active | AID 504652, 2011 | activity change, negative = inhibition, % at 10 µM | HEK293 TREx D1 cells, calcium flux, dopamine EC80; stronger effect = lower value; in the data active = activity change below about -30%
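Using tetracycline-induced force-coupled D1 Hek293 cells and a calcium dye, signals were followed for 180 s after compound, then for 180 s after EC80 dopamine, to detect inhibitors.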
D1 potentiator = Potentiators of Human D1 Dopamine Receptor: qHTS; D(1A) dopamine receptor (Homo sapiens), P21728; HEK293 TREx D1 cells, calcium flux, dopamine EC20 potentiation; potentiation, % at 10 µM; 360,000 tested, 0.036% active; in the data active = potentiation above about 30%
Numbers stand for hits; . = inactive; / = not tested or not shown; ! = not active in a repeat. Compounds with a hit are over-represented: about 4.6% of the library has one in this group of screens. Rule as the data show it, unless noted: active = activation above about 30%; inactive = the rest.

SMILES | TRHR ag | D1 agonist | TRHR PAM | D1 antagonist | D1 potentiator
Nc1ccc(NC(=S)Nc2ccccc2)cc1 | . | . | . | -56.9 | .
Cc1ccc(C(=O)NCCC(=O)N2CCOCC2)cc1 | . | . | . | -37 | .
CC(=O)Oc1cccc(N2C(=O)c3cccc4c([N+](=O)[O-])ccc(c34)C2=O)c1 | . | . | . | -54 | .
CCOc1ccc(CC(=O)NCCc2sc3nc(-c4ccc(F)cc4)nn3c2C)cc1 | . | . | 43 | / | .
O=C(Nc1ccc(OC(F)F)cc1)Nc1cccc(C(F)(F)F)c1 | . | . | . | -38 | .
COc1ccc2[nH]cc(CCNC(=O)CCC3CCCCC3)c2c1 | . | . | . | -43 | .
NS(=O)(=O)c1ccc(NC(=O)COC(=O)C2CCCCC2)cc1 | . | . | . | . | .
O=C(Nc1noc2ccccc12)c1cccc(F)c1 | . | . | . | . | .
CCOC(=O)/C(=C\C=C1/Sc2ccccc2N1CC)C(C)=O | 71.2 | 289.6 | . | . | .
Cc1cccc(C)c1NC(=O)CN(C)C(C)C(=O)NCC(=O)Nc1ccc(F)c(F)c1F (stereo not given) | . | . | . | . | .
O=C(Cc1noc2ccccc12)Nc1ccccn1 | . | . | . | . | .
C=CCSc1nnc(-c2cc3c(-c4ccccc4)nn(C)c3s2)n1C | . | . | . | -46 | .
COC(=O)c1c(NC(=O)c2ccco2)sc2c1CCN(C(C)C)C2 | . | 33 | . | . | .
Nc1n[nH]c(N)c1N=Nc1ccccc1F | . | . | . | -35 | .
COc1ccc(NC(=O)c2ccco2)cc1NC(=O)c1cccc(C)c1OC | . | . | . | -31 | .
CC(=O)N1CCc2cc(S(=O)(=O)NC(CC(C)C)C(=O)NCc3ccccc3Cl)ccc21 (stereo not given) | . | . | . | . | .
Cc1cccc(-c2cc(C(=O)O)c3c(-c4ccc(F)cc4)[nH]nc3n2)c1 | . | . | . | . | .
O=C(NNS(=O)(=O)c1ccccc1)c1cccc(F)c1 | . | . | . | . | .
COCCCNCCCOc1ccc(Cl)cc1Br | . | . | . | . | .
Cc1ccn2cc(-c3ccc(NC(=O)c4ccco4)cc3)nc2c1 | . | . | . | -33 | .
O=[N+]([O-])c1ccc(C2=Nn3cnnc3SC2)cc1 | . | . | . | . | .
COc1ccc(Nc2ccc(OC)cc2)cc1 | . | . | . | . | .
CCCc1cc(=O)oc2cc(OCC(=O)NCCCN3CCOCC3)ccc12 | . | . | . | . | .
COc1ccc(/C(C)=N/N=C2/NC(=O)CC(C(=O)O)S2)cc1F (stereo not given) | . | . | . | -31 | .
CCOc1ccc(Nc2nc(Cc3nnc(SCC(=O)O)o3)cs2)cc1 | . | . | . | . | .
SMILES | TRHR ag | D1 agonist | TRHR PAM | D1 antagonist | D1 potentiator
CCCCCCC(C)n1[nH]c(=O)cc1N (stereo not given) | . | . | . | -32 | .
O=C(CCCCn1c(=O)c2ccccc2n(CC(=O)Nc2ccc(F)cc2F)c1=O)NCCc1ccccc1 | . | . | . | -38.3 | .
O=C(CSc1nc2c([nH]c3ccccc32)c(=O)n1-c1ccc(F)cc1)N1CCc2ccccc21 | . | . | . | -45.1 | .
CCc1ccc(OCC(=O)Nc2ccc(S(=O)(=O)N3CCOCC3)cc2)cc1 | . | 44 | . | . | .
S=C(NCCc1ccccc1)NC1CC2CCC(C1)N2Cc1ccccc1 (stereo not given) | . | 39 | . | -66 | .
O=C(/C=C/c1ccc(S(=O)(=O)N2CCOCC2)cc1)N1CCN(c2ccc(F)cc2)CC1 | . | . | . | . | .
CCOC(=O)C1=C(C)N=c2s/c(=C/c3ccc(OCC(=O)O)cc3)c(=O)n2C1c1ccc(F)cc1 (stereo not given) | . | . | . | . | .
O=C1S/C(=C\c2ccc(N3CCOCC3)o2)C(=O)N1Cc1ccc(F)cc1 | . | 42 | . | . | .
O=C(O)CCCC(=O)Nc1cc([N+](=O)[O-])ccc1O | . | . | . | . | .
O=C1S/C(=C/c2ccccc2F)C(=O)N1CCN=C1NS(=O)(=O)c2ccccc21 | . | . | . | . | .
COc1cc(Cl)c(C)cc1NC(=O)c1cnn(-c2ccc(F)cc2F)c1C1CCN(C(=O)OC(C)(C)C)CC1 | . | . | . | -41 | .
CN1CCN(CCCC(=O)c2ccc(F)cc2)CC1 | . | . | . | . | .
COc1ccc(NC(=S)Nc2cccc(C(F)(F)F)c2)c(C)c1 | . | . | . | / | .
CCOC(=O)c1c(NC(=S)NCc2ccccc2)sc2c1CCN(C(=O)OCC)C2 | . | . | . | -40 | .
Cc1cccc(OCC(=O)NCc2ccncc2)c1C | . | . | . | . | .
O=C1NC(=Nc2ccccc2)S/C1=C\C=C\c1ccco1 | . | . | . | . | .
Nc1cc(C(Cl)=C(Cl)Cl)c(S(N)(=O)=O)cc1S(N)(=O)=O | . | . | . | -33 | .
Cc1ccc(NC(=O)C2CCC(N3C(=O)C4CCCCC4C3=O)CC2)cc1 (stereo not given) | . | . | . | . | .
COc1ccc(C2/C=C\CN(S(=O)(=O)c3ccc4ccccc4c3)CC(=O)N2Cc2ccc(F)cc2)cc1 (stereo not given) | . | . | . | . | .
COc1ccc(-c2sc(Nc3ccccc3)n[n+]2-c2ccc(F)cc2)cc1Br | . | . | . | . | .
O=C(CSCc1ccc(Cl)cc1)Nc1ccccc1O | . | . | . | . | .
Cc1cnnc2ccc3c(no[n+]3[O-])c12 | . | . | . | . | .
O=C(CNc1cc(S(=O)(=O)N2CCCC2)ccc1OCC(F)(F)F)Nc1cc(Cl)cc(Cl)c1 | . | . | . | . | .
C=CCn1c(SCC(=O)c2c(N)n(CCC)c(=O)n(C)c2=O)nnc1-c1ccncc1 | . | . | . | -32 | .
O=C(O)CSC1CC(=O)N(c2ccc(Cl)cc2)C1=O (stereo not given) | . | . | . | . | .
O=C(N=C1SC2CS(=O)(=O)CC2N1c1cccc(F)c1)C1CC1 (stereo not given) | . | . | . | . | .
COc1ccc(NC(=O)c2cccc(NC(=O)c3ccccc3)c2)cc1 | . | . | . | . | .
O=C(Nc1ccc2c(c1)OCO2)c1cnn2c(C(F)(F)F)cc(-c3ccco3)nc12 | . | . | . | . | .
